Screening data as filed in PubChem.
Rows were chosen to be rich in hits. Some 17% of all compounds tested hit in one or more screens of this group.
TGFb inhibitor – inhibitors of TGF-b signaling; HepG2 CAGA-GFP TGF-b/SMAD3 reporter, GFP fluorescence, 18 h; TGF-beta stimulated, 500 pg/mL final; Potency, µM (titrated, usually from 46.1 µM), for inactives: at the highest dose activity, negative = inhibition, hits mostly inhibitors; 1.2% of 410,000 active; AID 588855; also: % is scaled to controls: 0 for no effect and ±100 for the full control effect; nearly all actives have a fitted effect of over 65% in size
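GFP signal (ex488/em500-530) from TGF-beta-stimulated HEPG2 CAGA-GFP cells, 500 pg/mL final, 18 h at 37 degrees C in DMEM plus 1% FBS, normalized to unstimulated and DMSO-stimulated controls.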
TDP1 cell noCPT – qHTS for Inhibitors of human tyrosyl-DNA phosphodiesterase 1 (TDP1): qHTS in cells in absence of CPT; Potency, µM (top dose mostly 46.2 µM), inactives show top-dose activity change, negative = growth inhibition, usual class: inhibitors; 15% of 420,000 active; DT40 Tdp1-/- hTDP1 cells, no CPT, ATP luminescence, 48 h; also: % is scaled to controls: 0 for no effect and ±100 for the full control effect; nearly all actives have a fitted effect of over 55% in size
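A cellular qHTS used chicken DT40 cells lacking endogenous Tdp1 but carrying stably transfected human TDP1. Compounds were applied without camptothecin, and cell growth kinetics were judged by ATP-dependent luminescence after ≥48 hr.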
TDP1 cell CPT – DT40-hTDP1 cell growth loss with CPT | AID 686979 | 12% of 420,000 active | chicken DT40 Tdp1-/-;hTDP1 cells + 20 nM CPT, ATP luminescence, 48 h | Potency, µM (series often up to 46.2 µM), for the others: top-dose activity change, negative = growth inhibition, usual class: inhibitors; also: % is scaled to controls: 0 for no effect and ±100 for the full control effect; nearly all actives have a fitted effect of over 55% in size
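Chicken DT40 Tdp1-/- cells stably complemented with human TDP1 were seeded at 400 cells/well in medium containing 20 nM camptothecin, exposed to pin-transferred compounds, and grown at 37 °C for at least 48 hr. Viability was read as ATP luminescence.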
ATXN2 expr inh – reduces ATXN2 reporter expression in HEK-293 cells; 0.72% of 360,000 active; HEK-293 ATXN2-luciferase reporter, luminescence, 24 h; Potency, µM (series often up to 57 µM), without a hit: at the top dose activity change, negative = inhibition, actives largely listed as inhibitors; AID 1745845; also: % is scaled to controls: 0 for no effect and ±100 for the full control effect; nearly all actives have a fitted effect of over 55% in size
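ATXN2-luciferase reporter cells (luciferase flanked by upstream and downstream ATXN2 gene portions) were treated 24 h at 37 °C with compounds at up to 57 uM. SteadyGlo luminescence gave expression; GF-AFC fluorescence gave viability.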
HepG2 tox – counter-screen for TGF-b inhibitors: cytotoxicity in HepG2 cells. HepG2 CAGA-GFP viability, ATP luminescence, 18 h. Potency, µM (titrated, usually from 46.1 µM), inactives show at the highest dose activity change, negative = cytotoxicity, hits mostly cytotoxic. 0.76% of 410,000 active
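CellTiter-Glo luminescence gave cytotoxicity after 18 hours at 37 degrees C. The cells were HepG2 CAGA-GFP in 1% FBS DMEM, stimulated with 500 pg/mL TGF-beta after compound addition. %Activity was normalised to no-cell wells (complete cell-killing) and DMSO (no toxicity), and curves were fitted and classified.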
ATXN viability – reduces viability in counter-screen for ATXN expression inhibitors | S2 cells (HEK-293 line with an ATXN2-luciferase reporter) viability, CellTiter-Fluor protease fluorescence, 24 h | Potency, µM (highest dose often 56.7 µM), most hits filed as cytotoxic | 0.49% of 400,000 active; also: nearly all actives have a fitted effect of over 40% in size
* = called active by the depositor; [ ] = remark or other dose. Calls follow the shape of the dose curve; as a rule, active = well fitted curve in the direction sought with a large enough effect; inconclusive = small, poorly fitted or top-dose-only effect, or another doubt; inactive = no such curve, though single readings can be large; an effect the other way counts as inactive or inconclusive. Potency is read from the fitted curve at half-maximal effect.

Screening COc1ccc(-c2nnc3c4ccccc4c(-c4ccccc4)nn23)cc1 returned TGFb inhibitor -18%, TDP1 cell noCPT 0%, TDP1 cell CPT 11% and HepG2 tox 3%.
Screening COc1ccccc1P(=O)(Cc1ccccc1)c1ccccc1 (centres undefined) returned TGFb inhibitor 0%, TDP1 cell noCPT inconclusive, TDP1 cell CPT -28%, ATXN2 expr inh -9%, HepG2 tox 5% and ATXN viability inactive.
`Cc1csc2nc(O)c(C(=O)NCCCc3ccccc3)c(=O)n12` gave TGFb inhibitor -16%, TDP1 cell noCPT 15µM*, TDP1 cell CPT 15µM*, ATXN2 expr inh -4%, HepG2 tox -15% and ATXN viability inactive.
`COc1cccc(-c2cc(C(=O)N3CCc4ccccc4C3)[nH]n2)c1` gave TGFb inhibitor 5%, TDP1 cell noCPT -14%, TDP1 cell CPT -18%, ATXN2 expr inh 45%, HepG2 tox 1% and ATXN viability inactive.
Screening C[C@H](C[C@H](O)[C@H]1OC1(C)C)C1=C2C[C@H](O)C3[C@@]4(C)CCC(=O)C(C)(C)C4CC[C@]3(C)[C@@]2(C)CC1 (some centres undefined) returned TGFb inhibitor inconclusive, TDP1 cell noCPT 15µM*, TDP1 cell CPT 7.3µM*, ATXN2 expr inh inconclusive, HepG2 tox 16µM* and ATXN viability 25µM*.
O=C(O)c1ccc(CNC(=S)Nc2ccccc2)cc1 was read as TGFb inhibitor 9%, TDP1 cell noCPT -29%, TDP1 cell CPT -3%, ATXN2 expr inh 3%, HepG2 tox -11% and ATXN viability inactive.
Cc1ccc(NC(=O)N2CCC(CN3CCC(C)CC3)CC2)cc1F was read as TGFb inhibitor 22%, TDP1 cell noCPT -1%, TDP1 cell CPT -12%, ATXN2 expr inh 14%, HepG2 tox 0% and ATXN viability inactive.
For COc1ccccc1Cn1cc(C(=O)c2ccc(Cl)cc2)c(=O)c2cc3c(cc21)OCCO3 the results were TGFb inhibitor -7%, TDP1 cell noCPT inconclusive, TDP1 cell CPT inconclusive, ATXN2 expr inh 0%, HepG2 tox -1% and ATXN viability inactive.
`COc1ccc(C(=O)N2CCN(S(=O)(=O)c3ccc4c(c3)OCCO4)CC2)cc1OC` gave TGFb inhibitor -7%, TDP1 cell noCPT -17%, TDP1 cell CPT -25%, ATXN2 expr inh -9%, HepG2 tox -5% and ATXN viability inactive.
O=C1NC(O)CCN1[C@@H]1O[C@H](CO)[C@H](O)[C@H]1O (some centres undefined) was read as ATXN2 expr inh 0%.
`COc1ccc(NS(=O)(=O)c2cccc(C(=O)O)c2)cc1S(=O)(=O)N1CCCCC1` gave TGFb inhibitor -2%, TDP1 cell noCPT -16%, TDP1 cell CPT 17%, HepG2 tox -15% and ATXN viability inactive.
CN(C)CCN[C@H]1CCC2C3CC=C4C[C@@H](O)CC[C@]4(C)C3CC[C@@]21C (some centres undefined) was read as TGFb inhibitor 36%, TDP1 cell noCPT 3.3µM*, TDP1 cell CPT 5.8µM*, ATXN2 expr inh -13%, HepG2 tox -27% and ATXN viability inactive.
Screening Cc1ccc(CN2C(=O)C(C)Sc3ccc(C#N)cc32)cc1 (centres undefined) returned TGFb inhibitor 18%, TDP1 cell noCPT inconclusive, TDP1 cell CPT -20%, ATXN2 expr inh -3%, HepG2 tox 2% and ATXN viability inactive.
For CN1c2ccccc2C(O)=C(C(=S)Nc2ccccc2)S1(=O)=O the results were TGFb inhibitor -7%, TDP1 cell noCPT 26µM*, TDP1 cell CPT 18µM*, ATXN2 expr inh -18%, HepG2 tox -7% and ATXN viability inactive.
Screening COc1ccc(-c2noc(CNC(=O)CCCN3C(=O)[C@H]4CC=CC[C@H]4C3=O)n2)cc1 returned TGFb inhibitor -3%, TDP1 cell noCPT -3%, TDP1 cell CPT -24%, ATXN2 expr inh -12%, HepG2 tox 2% and ATXN viability inactive.
For Cc1ccc(/C=C/C(=O)NC(=S)Nc2ccccc2C(=O)NC2CCCCC2)cc1 the results were TGFb inhibitor inconclusive, TDP1 cell noCPT 12µM*, TDP1 cell CPT 13µM*, ATXN2 expr inh inconclusive, HepG2 tox -30% and ATXN viability inconclusive.
`CCOC(=O)c1ccccc1NC(=O)N1CC(C)Oc2ccc(C)cc21` (centres undefined) gave TGFb inhibitor inconclusive, TDP1 cell noCPT inconclusive, TDP1 cell CPT inconclusive and HepG2 tox -27%.
`COc1ccc(N2CCN(C(=O)c3c4c(nc5ccccc35)C(=O)N(C3CCCCC3)C4)CC2)cc1` gave TGFb inhibitor inconclusive, TDP1 cell noCPT 16µM*, TDP1 cell CPT 15µM* and HepG2 tox -6%.
`CCN(CC(=O)Nc1cc(Cl)ccc1C)C(=O)c1cc(S(=O)(=O)N2CCCCCC2)ccc1OC` gave TGFb inhibitor -6%, TDP1 cell noCPT 18µM*, TDP1 cell CPT inconclusive, ATXN2 expr inh -7%, HepG2 tox -24% and ATXN viability inactive.
O=C(c1cc(S(=O)(=O)N2CCOCC2)ccc1F)N1CCc2ccccc21 was read as TGFb inhibitor -5%, TDP1 cell noCPT inconclusive, TDP1 cell CPT inconclusive, ATXN2 expr inh inconclusive, HepG2 tox -1% and ATXN viability inactive.
`CC(C)(C)c1ccc(NC(=O)COC(=O)c2ccc(NS(=O)(=O)c3ccc(F)c(F)c3)cc2)cc1` gave TGFb inhibitor 14µM*, TDP1 cell noCPT inconclusive, TDP1 cell CPT -21%, ATXN2 expr inh 6%, HepG2 tox -46% and ATXN viability inactive.
For COc1ccc(NC(=O)c2cc3c(CO)cnc(C)c3oc2=Nc2cccc(C)c2)c(OC)c1 the results were TGFb inhibitor 0%, TDP1 cell noCPT 4.1µM*, TDP1 cell CPT inconclusive, ATXN2 expr inh -9%, HepG2 tox -2% and ATXN viability inactive.
For Cc1ccccc1-c1ccc2ncnc(-n3ccnc3)c2c1 the results were TDP1 cell noCPT 21µM* and TDP1 cell CPT 21µM*.
For CCC(CC)C(=O)Nc1c2c(nn1-c1ccc(OC)cc1)CS(=O)C2 (centres undefined) the results were TGFb inhibitor 2%, TDP1 cell noCPT -22%, TDP1 cell CPT -6%, ATXN2 expr inh 2%, HepG2 tox -1% and ATXN viability inactive.
For Cc1cccc(CNC(=O)c2cnn(-c3nccc(-c4ccccc4F)n3)c2C)n1 the results were TDP1 cell noCPT -1%, TDP1 cell CPT 8%[9.04 µM] and ATXN viability inactive.
